Screening data: PubChem, National Center for Advancing Translational Sciences (NCATS)
Epigenetic reg: Quantitative High-Throughput Screen for Regulators of Epigenetic Control. 280,000 tested, 0.2% active. murine LDR cells, GFP reporter derepression, 30 h. Potency, µM (titrated, usually from 53.9 µM), hits mostly activators; further: nearly all actives have a fitted effect of over 60% in size
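Murine LDR cells carrying a silenced, genomically integrated CMV-driven GFP reporter were exposed to compound for 30 hours at 37 C. After PBS washes, GFP-positive cells (20–120 um objects) were counted by laser-scanning microplate cytometry.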
Vif-A3F inh: qHTS for Inhibitors of Vif-A3F Interactions: qHTS; AID 602313, 2012; 390,000 tested, 0.2% active; HeLa A3F-eYFP + Vif (tagged APOBEC3F with the HIV-1 protein that degrades it), YFP fluorescence increase; Potency, µM (top dose mostly 46.1 µM); further: nearly all actives have a fitted effect of over 65% in size
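HeLa cells stably expressing Vif plus C-terminally eYFP-tagged A3F were seeded, incubated overnight at 37 deg C, dosed with compound, incubated overnight again at 37 deg C. Yellow fluorescence (Ex 488/Em 500-530) reported blocked Vif-mediated A3F-eYFP degradation.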
Vif-APOBEC3G blk: qHTS for Inhibitors of Vif-A3G Interactions: qHTS. HeLa A3G-eYFP + Vif (tagged APOBEC3G with the HIV-1 protein that degrades it), YFP fluorescence, overnight. Potency, µM (top dose mostly 46.1 µM), actives largely listed as inhibitors. 410,000 tested, 0.076% active. AID 602310, 2012; further: nearly all actives have a fitted effect of over 60% in size
Target sequence (Q9HC16 whole entry, looked up): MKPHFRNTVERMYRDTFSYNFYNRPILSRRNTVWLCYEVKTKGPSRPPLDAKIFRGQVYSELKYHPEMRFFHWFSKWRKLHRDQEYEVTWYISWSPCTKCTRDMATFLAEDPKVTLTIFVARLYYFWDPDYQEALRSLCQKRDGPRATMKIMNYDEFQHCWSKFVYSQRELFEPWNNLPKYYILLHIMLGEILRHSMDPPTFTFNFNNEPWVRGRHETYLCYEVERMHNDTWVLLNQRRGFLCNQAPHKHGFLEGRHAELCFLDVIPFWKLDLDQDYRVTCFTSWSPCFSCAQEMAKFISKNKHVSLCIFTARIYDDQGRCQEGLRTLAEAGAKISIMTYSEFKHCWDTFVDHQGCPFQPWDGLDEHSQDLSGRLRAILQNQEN
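Read-out is eYFP fluorescence (Ex 488/Em 500-530) from Vif-expressing HeLa A3G-eYFP cells; more signal means A3G escaped Vif-mediated degradation. Cells plated overnight, compound pinned in, incubated overnight at 37 deg C.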
GRP78 ERSR act: qHTS for Inducers of the Endoplasmic Reticulum Stress Response (ERSR) in Human Glioma: qHTS | U87-MG GRP78 promoter luciferase reporter, 16 h | 420,000 tested, 0.02% active | AID 602332, 2012 | Potency, µM, most hits filed as activators; further: series mostly up to about 76 µM; nearly all actives have a fitted effect of over 35% in size
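Stably transfected U87-MG human glioma cells carrying a GRP78-based luminescent sensor were seeded at 1000 cells/well, pin-dosed with compounds and incubated 16 h. Luciferase reagent was then added, and end-point luminescence was read after 10 min at room temperature.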
Hits are given with their value; 0 = inactive; ? = inconclusive; - = no result given; ! = not active in a repeat. An excerpt weighted towards active compounds, which were near 0.35% of everything screened. The call rests on the fitted dose curve; in most records, active means well fitted curve in the direction sought with a large enough effect; inconclusive means small, poorly fitted or top-dose-only effect, or another doubt; inactive means no such curve, though single readings can be large; an effect the other way counts as inactive or inconclusive.

SMILES	Epigenetic reg	Vif-A3F inh	Vif-APOBEC3G blk	GRP78 ERSR act
O=C(N/N=C/c1ccccn1)c1sc2ccccc2c1Cl	?	0	0	0
Cc1cc(-c2ccccc2)nc(N/N=C/c2ccccc2F)n1	-	22.4µM	0	0
Cc1cnc(CNc2cc(-c3ccccc3CN(C)C)ncn2)cn1	-	-	-	0
Cc1ccc(NC(=O)c2cc3ccccc3oc2=N)cc1	-	0	0	0
CCOC(=O)N1CCC(NC(=O)c2ccc(Cl)cc2)CC1	0	0	0	0
CCOC(=O)c1ccc(N=Nc2c(C)c(C#N)c(O)[nH]c2=O)cc1	0	10µM	0	0
CN(C)CCOc1ccc2c(c1)C(=O)C(=Cc1ncc([N+](=O)[O-])n1C)C2	-	?	11.2µM	0
COc1ccc2nc(NS(=O)(=O)c3ccc(C)cc3)c(Nc3cc(Cl)ccc3OC)nc2c1	25µM	0	0	0
CC1=C(C(=O)Nc2ccccc2)C(c2ccc(C)cc2)N=C(Nc2nc3ccccc3o2)N1 (centres undefined)	0	10µM	?	0
COc1cc(C2CC(=O)c3c(ccc4ccccc34)N2)ccc1O (centres undefined)	0	0	0	0
Cc1ccc(NC(=O)/C(C#N)=C\c2ccc(-c3ccc(Cl)cc3)o2)c(C)c1	3.5µM	3.2µM	0	0
C=CCSc1nnc(C)c(/C=C/Nc2ccc(Cl)cc2)n1	?	25.1µM	?	0
N#C/C(=C\c1ccc(N2CCOCC2)o1)C(=O)NCCc1ccccc1	0	22.4µM	0	0
CCn1c2ccccc2c2cc(NC(=O)c3coc(=O)c(Br)c3)ccc21	0	-	-	-
Cc1ccc(NC(=O)c2cccc(NC(=O)CC3SC(N4CCCCC4)=NC3=O)c2)nc1 (centres undefined)	-	0	0	0
Cc1cc(C)cc(Nc2cc(=O)n(C3CCCCC3)c(=O)[nH]2)c1	0	-	0	0
CCOC(=O)N1CCc2c(sc3c2c(=O)n(Cc2ccccc2)c(=O)n3CC(=O)Nc2ccc(C)cc2C)C1	0	0	0	0
CCn1c(/C=C/N(C)c2ccccc2)[n+](CC)c2ccc(Cl)cc21	0	0	0	0
Cc1oc(-c2cccc(C(F)(F)F)c2)nc1CN1CCOCC1	11µM	0	0	0
CC(=O)c1ccc2cccc3c2c1N=CN3C	0	?	12.6µM	0
Cc1ccc(-n2c(C)cc(/C=c3/sc4nc5ccccc5n4c3=O)c2C)cc1	0	-	0	0
N=c1oc2c3c4c(cc2cc1C(=O)Nc1ccccc1)CCCN4CCC3	0.282µM	0	0	0
COc1ccc(/C(O)=C/c2nc3ccccc3n(-c3ccccc3)c2=O)cc1	25.1µM	?	0	0
C=CCN(C(=O)CNC(=O)c1ccco1)C(C(=O)NC1CCCC1)c1ccc(OC)cc1 (centres undefined)	-	0	0	0
COc1ccc2c(Cl)c(C(=O)N/N=C/c3ccc4c(c3)OCO4)sc2c1	0	?	0	0
SMILES	Epigenetic reg	Vif-A3F inh	Vif-APOBEC3G blk	GRP78 ERSR act
Cc1cc(NC(=O)N2CC=C(c3c[nH]c4ccccc34)CC2)ccc1Br	?	22µM	?	0
CCOC(=O)c1c(C)cc(O)c(C=O)c1O	0	-	-	0
Fc1ccc(Br)cc1C1C=C(c2ccc(Br)s2)Nc2ncnn21 (centres undefined)	0	22.4µM	?	0
Cc1c(Nc2nc3ccccc3nc2NS(=O)(=O)c2ccccc2)c(=O)n(-c2ccccc2)n1C	0	0	0	0
O=C(/C=C/c1ccccc1)CC(O)(c1ccccc1)C(F)(F)C(F)F (centres undefined)	?	0	0	11.2µM
Nc1c(C(=O)Nc2ccccc2)sc2nc3c(cc12)CN(Cc1ccccc1)CC3	0	?	0	0
N.N.N.N.N.N.N.N.N.N.N.N.N.N.O.O.[Cl-].[Cl-].[Cl-].[Cl-].[Cl-].[Cl-].[Ru].[Ru].[Ru]	0	-	-	-
O=C(Nc1cccc(C(=O)OCc2cc(=O)n3nc(C4CC4)sc3n2)c1)c1cccc(Cl)c1	15.8µM	0	0	0
Nc1c(C(=O)c2ccccc2)sc2nsc(SCCN3CCOCC3)c12	?	3.55µM	?	0
COCCNC(=O)/C(C#N)=C/c1ccc(N2CCOCC2)o1	0	0	0	0
O=C(N=C1N=C2C=CC=CN2Cc2ccccc21)c1ccc(S(=O)(=O)N2CCOCC2)cc1	0	0	0	0
Cc1c(NC(=O)CSc2nnc(C(C)N(C)C)n2-c2ccccc2)c(=O)n(-c2ccccc2)n1C (centres undefined)	-	0	0	0
CCOC(=O)/C(C#N)=C/C=C1\C=Cc2ccccc2N1CC	0	0	0	0
Cc1cc(C)cc(NC(=O)Cn2cc(C(=O)C3CCCCC3)c3ccccc32)c1	0	7.08µM	?	?
COc1ccc(C(=O)c2sc3nc(-c4ccccc4)ccc3c2N)cc1	?	3.55µM	?	0
O=C(CC1CC2CCC1C2)Nc1nc(-c2ccccn2)cs1 (centres undefined)	0	13µM	0	0
O=C1CC(CC(=O)N2CC3CCCC2C3)(c2cccc(F)c2)C(=O)N1Cc1cccnc1 (centres undefined)	-	-	-	0
Cc1nc([N+](=O)[O-])cn1CC(=O)Nc1ccc([N+](=O)[O-])cc1	-	0	0	0
COCc1c(C(=O)NC2CCCC2)cnn1-c1nccc(-c2cccs2)n1	-	-	-	0
COc1ccc(CNC(=O)c2sc3nc4c(c(C(F)(F)F)c3c2N)CCC4)cc1OC	0	?	0	0
COc1cc(C(=O)NCC(=O)N2CCN(S(=O)(=O)c3cc(C)ccc3C)CC2)cc(OC)c1OC	-	0	6.31µM	0
COc1ccc(C(=O)N/N=C/c2cc(Br)ccc2O)cc1OC	0	11µM	0	0
CCN(CC)S(=O)(=O)c1nnc(NC(=O)COc2cccc(C)c2)s1	0	0	0	0
Oc1[nH]c2ccccc2c1N=Nc1c(F)c(F)c(Cl)c(F)c1F	-	0	0	0
Cc1nc2ccccc2oc1=O	0	-	-	-
SMILES	Epigenetic reg	Vif-A3F inh	Vif-APOBEC3G blk	GRP78 ERSR act
COc1cccc(N=C2NC(=O)/C(=C/c3cc([N+](=O)[O-])ccc3O)S2)c1	-	25.1µM	?	0
Nc1c(C(=O)Nc2ccccc2F)sc2nc(-c3ccco3)ccc12	?	22µM	?	0
CC[n+]1c(/C=C/Nc2ccccc2)oc2ccccc21	16µM	11µM	7.9µM	0
COC(=O)[C@@H]1CCCN1Cc1ccc2c(c1)CN(Cc1ccccc1F)CCO2	-	-	-	0
CCOc1ccccc1NC(=O)C1CCCN(S(=O)(=O)c2ccc3c(c2)C(C)(C)C(=O)N3C)C1 (centres undefined)	-	0	0	0
Cc1ccc(OCC(=O)c2c(N)n(C)c(=O)n(C)c2=O)c([N+](=O)[O-])n1	-	0	0	0
Cc1cccc(Oc2nc3c(C)cccn3c(=O)c2/C=C(\C#N)c2nc3ccccc3[nH]2)c1	7.08µM	?	0	0
